Counter-ions that a name gives are not always drawn.
Columns and labels:
[1] = system: Saccharomyces cerevisiae BY4741 SeMeCo community; assay: z-score of prototroph abundance vs DMSO median; higher = larger share of this subpopulation than in DMSO controls; settings: 10 µM; 24 h; SM minimal medium; subpopulation (auxotrophy): Prototroph
In short: (§1)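 Automated confocal microscopy of paraformaldehyde-fixed cells was used to follow a Saccharomyces cerevisiae BY4741 community carrying four plasmids, each restoring one auxotrophy and encoding a distinct fluorescent protein. The community was pre-grown overnight to OD600 1.0, diluted to 0.3, and added at 70 µl to 384-well plates acoustically predosed with library drugs (10 µM final) for 24 h of growth in minimal SM medium. Single-auxotroph fluorescent strains set thresholds and autofluorescence correction, and each subpopulation's abundance was scored as a z-score against the vehicle-well median.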

[2] = system: Saccharomyces cerevisiae BY4741 SeMeCo community; assay: z-score of subpopulation abundance vs DMSO median, subpopulation auxotrophic for M; higher = larger share of this subpopulation than in DMSO controls; settings: 10 µM; 24 h; SM minimal medium; subpopulation (auxotrophy): M
In short: as §1

[3] = system: Saccharomyces cerevisiae BY4741 SeMeCo community; assay: z-score of subpopulation abundance vs DMSO median, subpopulation auxotrophic for L; higher = larger share of this subpopulation than in DMSO controls; settings: 10 µM; 24 h; SM minimal medium; subpopulation (auxotrophy): L
In short: as §1

[4] = system: Saccharomyces cerevisiae BY4741 SeMeCo community; assay: z-score of subpopulation abundance vs DMSO median, subpopulation auxotrophic for U; higher = larger share of this subpopulation than in DMSO controls; settings: 10 µM; 24 h; SM minimal medium; subpopulation (auxotrophy): U
In short: as §1

[5] = system: Saccharomyces cerevisiae BY4741 SeMeCo community; assay: z-score of subpopulation abundance vs DMSO median, subpopulation auxotrophic for H; higher = larger share of this subpopulation than in DMSO controls; settings: 10 µM; 24 h; SM minimal medium; subpopulation (auxotrophy): H
In short: as §1

[6] = system: Saccharomyces cerevisiae BY4741 SeMeCo community; assay: z-score of subpopulation abundance vs DMSO median, subpopulation auxotrophic for LU; higher = larger share of this subpopulation than in DMSO controls; settings: 10 µM; 24 h; SM minimal medium; subpopulation (auxotrophy): LU
In short: as §1

[7] = system: Saccharomyces cerevisiae BY4741 SeMeCo community; assay: z-score of subpopulation abundance vs DMSO median, subpopulation auxotrophic for LM; higher = larger share of this subpopulation than in DMSO controls; settings: 10 µM; 24 h; SM minimal medium; subpopulation (auxotrophy): LM
In short: as §1

[8] = system: Saccharomyces cerevisiae BY4741 SeMeCo community; assay: z-score of subpopulation abundance vs DMSO median, subpopulation auxotrophic for HM; higher = larger share of this subpopulation than in DMSO controls; settings: 10 µM; 24 h; SM minimal medium; subpopulation (auxotrophy): HM
In short: as §1

[9] = system: Saccharomyces cerevisiae BY4741 SeMeCo community; assay: z-score of subpopulation abundance vs DMSO median, subpopulation auxotrophic for HU; higher = larger share of this subpopulation than in DMSO controls; settings: 10 µM; 24 h; SM minimal medium; subpopulation (auxotrophy): HU
In short: as §1

[10] = system: Saccharomyces cerevisiae BY4741 SeMeCo community; assay: z-score of subpopulation abundance vs DMSO median, subpopulation auxotrophic for HL; higher = larger share of this subpopulation than in DMSO controls; settings: 10 µM; 24 h; SM minimal medium; subpopulation (auxotrophy): HL
In short: as §1

[11] = system: Saccharomyces cerevisiae BY4741 SeMeCo community; assay: z-score of subpopulation abundance vs DMSO median, subpopulation auxotrophic for HLU; higher = larger share of this subpopulation than in DMSO controls; settings: 10 µM; 24 h; SM minimal medium; subpopulation (auxotrophy): HLU
In short: as §1

[12] = system: Saccharomyces cerevisiae BY4741 SeMeCo community; assay: z-score of subpopulation abundance vs DMSO median, subpopulation auxotrophic for HLM; higher = larger share of this subpopulation than in DMSO controls; settings: 10 µM; 24 h; SM minimal medium; subpopulation (auxotrophy): HLM
In short: as §1

[13] = system: Saccharomyces cerevisiae BY4741 SeMeCo community; assay: z-score of subpopulation abundance vs DMSO median, subpopulation auxotrophic for HUM; higher = larger share of this subpopulation than in DMSO controls; settings: 10 µM; 24 h; SM minimal medium; subpopulation (auxotrophy): HUM
In short: as §1

[14] = system: Saccharomyces cerevisiae BY4741 SeMeCo community; assay: z-score of subpopulation abundance vs DMSO median, subpopulation auxotrophic for LUM; higher = larger share of this subpopulation than in DMSO controls; settings: 10 µM; 24 h; SM minimal medium; subpopulation (auxotrophy): LUM
In short: as §1

[15] = system: Saccharomyces cerevisiae BY4741 SeMeCo community; assay: z-score of subpopulation abundance vs DMSO median, subpopulation auxotrophic for HLUM; higher = larger share of this subpopulation than in DMSO controls; settings: 10 µM; 24 h; SM minimal medium; subpopulation (auxotrophy): HLUM
In short: as §1

[16] = system: Saccharomyces cerevisiae BY4741 SeMeCo community; assay: z-score of subpopulation abundance vs DMSO median, subpopulation auxotrophic for UM; higher = larger share of this subpopulation than in DMSO controls; settings: 10 µM; 24 h; SM minimal medium; subpopulation (auxotrophy): UM
In short: as §1

SMILES | z-score of prototroph abundance [1] | z-score of subpopulation abundance [2] | z-score of subpopulation abundance [3] | z-score of subpopulation abundance [4] | z-score of subpopulation abundance [5] | z-score of subpopulation abundance [6] | z-score of subpopulation abundance [7] | z-score of subpopulation abundance [8] | z-score of subpopulation abundance [9] | z-score of subpopulation abundance [10] | z-score of subpopulation abundance [11] | z-score of subpopulation abundance [12] | z-score of subpopulation abundance [13] | z-score of subpopulation abundance [14] | z-score of subpopulation abundance [15] | z-score of subpopulation abundance [16]
CCCCCCCCCCCC(=O)O [Lauric Acid] | 0.84 | -1.03 | -0.6 | 0.57 | -1.48 | -0.2 | -0.8 | -0.82 | -0.42 | -1.05 | -0.82 | -1.21 | -0.04 | -0.68 | -0.48 | –
O=C1N=C(O)NC1(c1ccccc1)c1ccccc1 [Phenytoin Sodium] | -0.72 | -0.37 | 0.11 | 1.21 | -0.03 | 0.96 | -0.6 | -1.02 | -0.05 | -0.83 | 0.17 | 0.15 | 0.83 | -0.31 | 1.18 | 0.67
C#CCN[C@@H]1CCc2ccccc21 [Rasagiline] | 0.01 | -0.39 | -0.1 | 0.2 | -0.48 | 0.78 | -0.61 | -0.4 | 0 | -0.5 | -0.13 | -0.17 | -0.36 | 0.07 | 0.12 | –
c1ccc2[nH]c(-c3cscn3)nc2c1 [Thiabendazole] | 0.41 | 0.77 | -0.23 | -0.7 | -0.52 | -0.61 | 0.06 | -0.37 | -0.69 | -0.01 | -0.4 | -0.38 | 0.33 | 0.16 | -0.43 | -0.41
COc1cc(N)c(Cl)cc1C(=O)NC1CCN(CCCOc2ccc(F)cc2)CC1OC (stereo not drawn) [Cisapride hydrate] | -0.46 | 0.32 | -0.75 | 0.95 | 0.05 | 0.83 | -0.23 | 0.29 | 1.34 | -0.17 | 0.05 | 0.12 | 0.84 | -0.28 | -0.3 | 0.98
CC/C(=C(\c1ccccc1)c1ccc(OCCN(C)C)cc1)c1ccccc1 [Tamoxifen Citrate] | -0.56 | -1.11 | -0.42 | 0.72 | 1.16 | 0.35 | -0.23 | 0.16 | 0.74 | 0.64 | 0.36 | -0.48 | 1.07 | 0.58 | -0.65 | 1.43
CCCCCNC(=N)N/N=C/c1c[nH]c2ccc(OC)cc12 [Tegaserod Maleate] | -1.66 | 1.25 | 2.04 | -1.24 | – | 0.84 | 1.85 | 1.48 | 0.48 | 2.5 | 1.26 | 1.63 | 0.89 | – | 1.76 | -0.55

— the supplement of paper PMC8975748
